Reference: PubChem BioAssay (NCI)
The panel holds about 83,000 compounds, 20% with a hit somewhere; the sample as a whole holds those more often.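 The endpoint reported here, percent growth, reads 100 for growth as untreated, 0 for no net growth and -100 for all cells dead.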 Calls of active or inactive are those of the source. Rule for the calls: active = growth percent below 10; inactive = the rest.

Columns and labels:
Assay in all cases: NCI-60 one-dose screen, 48 h (100 = growth as untreated, 0 = no growth, -100 = all killed)
Settings in all cases: 10 µM
T-47D breast = system: T-47D breast
BT-549 breast = system: BT-549 breast
MDA-MB-435 melanoma = system: MDA-MB-435 melanoma
SW-620 colon = system: SW-620 colon
MCF7 breast = system: MCF7 breast
HCT-116 colon = system: HCT-116 colon
HCC-2998 colon = system: HCC-2998 colon
KM12 colon = system: KM12 colon

Measured: growth

CC(=O)[C@@]12O[C@](C)(c3ccccc3)O[C@@H]1CC1C3CCC4=CC(=O)CC[C@]4(C)C3CC[C@@]12C (stereo partly drawn)
inactive: T-47D breast 74.3% | BT-549 breast 79.7% | MDA-MB-435 melanoma 77.8% | SW-620 colon 83.3% | MCF7 breast 59% | HCT-116 colon 48.2% | HCC-2998 colon 79.3% | KM12 colon 70.8%

COc1ccc(-c2cc(-c3ccc(Cl)cc3)nc(SCCCC(=O)NO)n2)cc1
active: T-47D breast 8.24% | MCF7 breast 0.343% | HCT-116 colon 8.41% | HCC-2998 colon -10%
inactive: BT-549 breast 26.1% | MDA-MB-435 melanoma 18.1% | SW-620 colon 14.2% | KM12 colon 18%

Cc1cc(CCNC=O)c(C)c2c1sc1ccccc12
inactive: T-47D breast 92.8% | BT-549 breast 96.9% | MDA-MB-435 melanoma 94.5% | SW-620 colon 102% | MCF7 breast 100% | HCT-116 colon 94% | HCC-2998 colon 104% | KM12 colon 103%

O=C(N/N=C/c1ccc(Cl)cc1)c1ccc(Cc2n[nH]c(=O)c3cccnc23)cc1
inactive: T-47D breast 99.4% | BT-549 breast 100% | MDA-MB-435 melanoma 95.5% | SW-620 colon 113% | MCF7 breast 95.8% | HCT-116 colon 94.5% | HCC-2998 colon 89.8% | KM12 colon 108%

CCC(c1ccc(OC)cc1)C(CC)c1ccc(O)c(CN2CCN(C)CC2)c1 (stereo not drawn)
active: HCC-2998 colon -1.52%
inactive: T-47D breast 39.1% | BT-549 breast 76.9% | MDA-MB-435 melanoma 33.5% | SW-620 colon 16.6% | MCF7 breast 50.9% | HCT-116 colon 29.1% | KM12 colon 53.9%

COc1cc(C2CC(c3cc(Cl)c(C)cc3O)=NN2c2ccc(S(N)(=O)=O)cc2)cc(OC)c1OC (stereo not drawn)
inactive: BT-549 breast 30.9% | MDA-MB-435 melanoma 20.9% | SW-620 colon 18.8%
active: T-47D breast -1.47% | MCF7 breast -15.4% | HCT-116 colon -14.3% | HCC-2998 colon -20.6% | KM12 colon 2.06%

COc1cccc(N=Nc2cccc(OC)c2)c1
inactive: T-47D breast 70.2% | BT-549 breast 85% | MDA-MB-435 melanoma 98.6% | SW-620 colon 94.2% | MCF7 breast 78.8% | HCT-116 colon 84.8% | HCC-2998 colon 88.6% | KM12 colon 95.8%

Nc1ccc(-c2cccs2)cc1NC(=O)c1ccc(CCCC(=O)Nc2ccc(C3CC3N)cc2)cc1 (stereo not drawn)
inactive: T-47D breast 65.1% | BT-549 breast 96.5% | MDA-MB-435 melanoma 20.6% | SW-620 colon 23.7% | MCF7 breast 18.8% | HCC-2998 colon 99.7% | KM12 colon 69.3%
active: HCT-116 colon 3.29%

COc1cc(-c2nc3ccccc3o2)cc(CN2CCCCC2)c1O
inactive: T-47D breast 86.6% | BT-549 breast 67.2% | SW-620 colon 64.6% | MCF7 breast 50.8% | HCT-116 colon 57.2% | HCC-2998 colon 97.7% | KM12 colon 44.9%
active: MDA-MB-435 melanoma -79.9%

COc1cc2c(cc1NC(=O)C(Cl)Cl)-c1ccc(NC(=O)C(Cl)Cl)cc1C2
active: T-47D breast 3.05% | MDA-MB-435 melanoma -57.7% | SW-620 colon -11.6% | MCF7 breast -3.08% | HCT-116 colon -61% | HCC-2998 colon -98.5% | KM12 colon -65.5%
inactive: BT-549 breast 69.3%

C=C/C(C)=C/C[C@]1(C)[C@H](C)[C@@H](OC(=O)CCC)[C@H](O)[C@@]23C(=C[C@H](OC)C[C@@H]12)[C@@H](OC(=O)CCC)O[C@H]3OC(C)=O
active: T-47D breast -40% | BT-549 breast -48.3% | MDA-MB-435 melanoma -70.3% | SW-620 colon -61.1% | MCF7 breast 9.34% | HCT-116 colon -70.3% | HCC-2998 colon -80.7% | KM12 colon 8.41%

Cc1ccccc1N1C(=O)c2cc(S(N)(=O)=O)c(Cl)cc2NC1C (stereo not drawn)
inactive: T-47D breast 104% | BT-549 breast 96.6% | MDA-MB-435 melanoma 112% | SW-620 colon 108% | MCF7 breast 94.2% | HCT-116 colon 102% | HCC-2998 colon 107% | KM12 colon 108%

N#CC1=C(N)Oc2cc(N)ccc2C1c1cccnc1 (stereo not drawn)
inactive: T-47D breast 94.2% | BT-549 breast 88.4% | MDA-MB-435 melanoma 71.8% | SW-620 colon 90.1% | MCF7 breast 89.4% | HCT-116 colon 88.3% | HCC-2998 colon 82.4% | KM12 colon 89.7%

COc1ccc(C(c2ccc(OCCN(C)C)cc2)c2cc3ccccc3c3ccccc23)cc1 (stereo not drawn)
inactive: T-47D breast 21.8% | BT-549 breast 93% | KM12 colon 19.3%
active: MDA-MB-435 melanoma -25.4% | SW-620 colon -46.6% | MCF7 breast 2.13% | HCT-116 colon -75% | HCC-2998 colon -19.7%

CN(C)CCCN1c2ccccc2CCc2ccc(Cl)cc21
inactive: T-47D breast 41.3% | BT-549 breast 77.8% | MDA-MB-435 melanoma 28.5% | SW-620 colon 89% | MCF7 breast 50.8% | HCT-116 colon 43% | KM12 colon 79.3%
active: HCC-2998 colon -13.4%

COc1ccccc1-n1c(-c2csc(NC(C)=O)n2)n[nH]c1=S
inactive: T-47D breast 104% | BT-549 breast 94.7% | MDA-MB-435 melanoma 85.3% | SW-620 colon 105% | MCF7 breast 97.5% | HCT-116 colon 100% | HCC-2998 colon 101% | KM12 colon 104%

CC[C@@H](C(=O)[C@H](C)[C@H](O)[C@@H](C)[C@H]1O[C@H]([C@@H](CC)C(=O)N(CC)CC)CC[C@H]1C)C1O[C@]2(C=C[C@@H](O)[C@]3(CC[C@@](C)([C@H]4CC[C@](O)(CC)[C@H](C)O4)O3)O2)[C@H](C)C[C@@H]1C (stereo partly drawn)
inactive: T-47D breast 17% | BT-549 breast 37.1% | MDA-MB-435 melanoma 26.3% | SW-620 colon 18.5% | MCF7 breast 10.4% | HCT-116 colon 10.8% | HCC-2998 colon 22.1% | KM12 colon 29.6%

Nc1nc(Cl)nc2c1ncn2C1O[C@H](CO)[C@@H](O)[C@@H]1F (stereo partly drawn)
inactive: T-47D breast 49.3% | BT-549 breast 20.4% | MDA-MB-435 melanoma 41.5% | SW-620 colon 49.7% | MCF7 breast 30.7% | HCT-116 colon 25.3% | HCC-2998 colon 57.3% | KM12 colon 51.4%

Nc1cc(-c2ccncc2)c[nH]c1=O
inactive: T-47D breast 114% | BT-549 breast 93.5% | MDA-MB-435 melanoma 115% | SW-620 colon 110% | MCF7 breast 91% | HCT-116 colon 97.1% | HCC-2998 colon 116% | KM12 colon 104%

O=c1cn[nH]c2ccc(Br)cc12
inactive: T-47D breast 83% | BT-549 breast 105% | MDA-MB-435 melanoma 111% | SW-620 colon 103% | MCF7 breast 105% | HCT-116 colon 97.8% | HCC-2998 colon 108% | KM12 colon 98.7%

C/C(=C/CCC(C)[C@@H]1CC[C@]2(C)C3=C(CC[C@@]12C)[C@@]1(C)CCC(=O)C(C)(C)[C@@H]1CC3)C(=O)O (stereo partly drawn)
active: T-47D breast -48.9% | BT-549 breast -90.8% | MDA-MB-435 melanoma -75% | SW-620 colon -85.2% | MCF7 breast -54.8% | HCT-116 colon -93.1% | HCC-2998 colon -85.3% | KM12 colon -87.6%

CC1/C=C/C=C/C=C/C=C/C=C/C=C/C=C/C(O[C@@H]2O[C@H](C)[C@H](O)[C@@H](O)[C@@H]2N)CC(O)C(C(=O)O)C(O)CC(=O)CC(O)CC(O)CC(O)CC(=O)CCCC(=O)CC(=O)OC1C(C)CC(C)C(O)CC(=O)c1ccc(N)cc1 (stereo partly drawn)
active: T-47D breast -87.1% | BT-549 breast -93% | MDA-MB-435 melanoma -93% | SW-620 colon -95.3% | MCF7 breast -87% | HCT-116 colon -90.7% | HCC-2998 colon -98.1% | KM12 colon -96%

O=C1/C=C/[C@@H](O)[C@@H]2C[C@@H](O)C[C@H]2/C=C/CCC[C@H](C(F)(F)F)O1
active: T-47D breast -57.2% | MDA-MB-435 melanoma 6.68% | SW-620 colon -23.1% | MCF7 breast -64.2% | HCT-116 colon -30.4% | HCC-2998 colon -36.5%
inactive: BT-549 breast 15.8% | KM12 colon 30%

COc1cc(N)c2ncccc2c1SC
inactive: T-47D breast 93.1% | BT-549 breast 102% | MDA-MB-435 melanoma 110% | SW-620 colon 104% | MCF7 breast 104% | HCT-116 colon 99.3% | HCC-2998 colon 102% | KM12 colon 102%

CSc1ccc(-c2cc(-c3ccc(NC(=O)CCCN4CCCC4)cc3)nc(-c3ccc(NC(=O)CCCN4CCCC4)cc3)c2)cc1
active: MCF7 breast -86.4%
inactive: T-47D breast 102% | BT-549 breast 77.6% | MDA-MB-435 melanoma 79.7% | SW-620 colon 67.6% | HCT-116 colon 80.4% | HCC-2998 colon 86.3% | KM12 colon 24.6%

Oc1ccc(/C=N/N=C2c3ccccc3-c3ccccc32)c(O)c1
inactive: T-47D breast 42.8% | BT-549 breast 78.4% | MDA-MB-435 melanoma 21.5% | SW-620 colon 75.4% | MCF7 breast 43.3% | HCT-116 colon 66.1% | HCC-2998 colon 80.9% | KM12 colon 52.2%

CCOC(=O)c1cc(C(=O)c2cc(OC)c(OC)c(OC)c2)n2nc(C)ccc12
inactive: T-47D breast 93.6% | BT-549 breast 47.5% | SW-620 colon 26.7% | MCF7 breast 21.6% | HCT-116 colon 14.7% | HCC-2998 colon 25.9% | KM12 colon 28%
active: MDA-MB-435 melanoma 3.24%

COc1ccc(/C(C#N)=C/c2cccc(OC)c2OC)cc1
inactive: T-47D breast 80.7% | BT-549 breast 78.1% | SW-620 colon 65.2% | MCF7 breast 66% | HCT-116 colon 89.7% | HCC-2998 colon 78.4% | KM12 colon 56.7%
active: MDA-MB-435 melanoma 9.46%

COc1cc2cc(Oc3ccc(NC(=O)Nc4ccc(C(F)(F)F)cc4)cc3)c(C)nc2cc1OC
inactive: T-47D breast 57.5% | BT-549 breast 113% | MDA-MB-435 melanoma 80.3% | SW-620 colon 75.3% | MCF7 breast 84.3% | HCT-116 colon 47.2% | HCC-2998 colon 94.8% | KM12 colon 64.4%

CC(C)[N+]1(C)C2CC[C@@H]1CC(OC(=O)C(CO)c1ccccc1)C2 (stereo partly drawn)
inactive: T-47D breast 96.6% | BT-549 breast 106% | MDA-MB-435 melanoma 104% | SW-620 colon 101% | MCF7 breast 111% | HCT-116 colon 107% | HCC-2998 colon 103% | KM12 colon 115%

Cc1[nH]c2ccccc2c1/C=N/Nc1ncnc2sc3c(c12)CCN(CC(=O)OC(C)(C)C)C3
inactive: T-47D breast 80.7% | BT-549 breast 81.4% | MDA-MB-435 melanoma 32.3% | SW-620 colon 60% | MCF7 breast 65.4% | HCT-116 colon 40.8% | HCC-2998 colon 99.5% | KM12 colon 76%
